According to PubChem BioAssay AID1159580 (chemical genetic matrix, 2015):
Hit rate of the full screen: of about 5,500 compounds, about 2,000 (36%) were called active. Roughly 18% stayed inconclusive and do not appear here. No stated cut-off is given here; in the data, active means normalized growth mostly below about 0.91 (no sharp cut-off); inconclusive means no clear call, values can overlap the other calls; inactive means mostly above about 0.92. The list shows a part of the results.

Test: chemical genetic growth profiling, strain panel (AID 1159580);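 further: tested at 20 µM; growth read once vehicle control cultures reached saturation at 30 °C; 1 = growth at the plate median or of vehicle wells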
Settings: growth OD
[1] = S. cerevisiae deletion strains, locus YDL101C, strain DUN1, stronger effect = lower value
[2] = S. cerevisiae deletion strains, locus YHR030C, strain SLT2, stronger effect = lower value

Measured: normalized growth

O=C(Nc1ccc(OC(F)(F)F)cc1)Nc1cncc(C(F)(F)F)c1
inactive: S. cerevisiae deletion strains, locus YAR019C, strain CDC15, stronger effect = lower value 0.987 | S. cerevisiae deletion strains, locus YBL105C, strain PKC1, stronger effect = lower value 0.995 | S. cerevisiae deletion strains, locus YBR135W, strain CKS1, stronger effect = lower value 0.989 | S. cerevisiae deletion strains, locus YBR136W, strain MEC1, stronger effect = lower value 0.994 | S. cerevisiae deletion strains, locus YBR160W, strain CDC28, stronger effect = lower value 0.993 | S. cerevisiae deletion strains, locus YDL017W, strain CDC7, stronger effect = lower value 0.995 | S. cerevisiae deletion strains, locus YDL028C, strain MPS1, stronger effect = lower value 0.991 | [1] 1.01 | S. cerevisiae deletion strains, locus YDL108W, strain KIN28, stronger effect = lower value 0.988 | S. cerevisiae deletion strains, locus YDL132W, strain cdc53, stronger effect = lower value 0.995 | S. cerevisiae deletion strains, locus YDL214C, strain PRR2, stronger effect = lower value 0.913 | S. cerevisiae deletion strains, locus YDR052C, strain DBF4, stronger effect = lower value 0.989 | S. cerevisiae deletion strains, locus YDR054C, strain cdc34, stronger effect = lower value 0.996 | S. cerevisiae deletion strains, locus YDR226W, strain ADK1, stronger effect = lower value 0.991 | S. cerevisiae deletion strains, locus YDR477W, strain SNF1, stronger effect = lower value 0.943 | S. cerevisiae deletion strains, locus YER123W, strain YCK3, stronger effect = lower value 0.884 | S. cerevisiae deletion strains, locus YER133W, strain GLC7, stronger effect = lower value 0.93 | S. cerevisiae deletion strains, locus YFL009W, strain cdc4, stronger effect = lower value 0.982 | S. cerevisiae deletion strains, locus YFL029C, strain CAK1, stronger effect = lower value 0.991 | S. cerevisiae deletion strains, locus YFR003C, strain YPI1, stronger effect = lower value 0.999 | S. cerevisiae deletion strains, locus YFR019W, strain FAB1, stronger effect = lower value 0.911 | S. cerevisiae deletion strains, locus YFR028C, strain CDC14, stronger effect = lower value 0.986 | S. cerevisiae deletion strains, locus YGR040W, strain KSS1, stronger effect = lower value 0.941 | S. cerevisiae deletion strains, locus YGR052W, strain FMP48, stronger effect = lower value 0.929 | S. cerevisiae deletion strains, locus YGR092W, strain DBF2, stronger effect = lower value 0.919 | S. cerevisiae deletion strains, locus YHR079C, strain IRE1, stronger effect = lower value 0.824 | S. cerevisiae deletion strains, locus YHR082C, strain KSP1, stronger effect = lower value 0.968 | S. cerevisiae deletion strains, locus YHR205W, strain SCH9, stronger effect = lower value 0.888 | S. cerevisiae deletion strains, locus YIL147C, strain SLN1, stronger effect = lower value 0.996 | S. cerevisiae deletion strains, locus YJL095W, strain BCK1, stronger effect = lower value 0.877 | S. cerevisiae deletion strains, locus YJL128C, strain PBS2, stronger effect = lower value 0.951 | S. cerevisiae deletion strains, locus YJL157C, strain FAR1, stronger effect = lower value 0.923 | S. cerevisiae deletion strains, locus YJR016C, strain ILV3, stronger effect = lower value 0.994 | S. cerevisiae deletion strains, locus YJR066W, strain TOR1 (second series), stronger effect = lower value 0.88 | S. cerevisiae deletion strains, locus YJR066W, strain TOR1, stronger effect = lower value 0.942 | S. cerevisiae deletion strains, locus YKL048C, strain ELM1, stronger effect = lower value 0.964 | S. cerevisiae deletion strains, locus YKL067W, strain YNK1, stronger effect = lower value 0.916 | S. cerevisiae deletion strains, locus YKL101W, strain HSL1, stronger effect = lower value 0.905 | S. cerevisiae deletion strains, locus YKL193C, strain SDS22, stronger effect = lower value 0.996 | S. cerevisiae deletion strains, locus YKL203C, strain TOR2, stronger effect = lower value 0.964 | S. cerevisiae deletion strains, locus YLR133W, strain CKI1, stronger effect = lower value 0.91 | S. cerevisiae deletion strains, locus YLR403W, strain SFP1, stronger effect = lower value 0.945 | S. cerevisiae deletion strains, locus YML070W, strain DAK1, stronger effect = lower value 0.89 | S. cerevisiae deletion strains, locus YMR001C, strain CDC5, stronger effect = lower value 0.998 | S. cerevisiae deletion strains, locus YMR205C, strain PFK2 (second series), stronger effect = lower value 0.927 | S. cerevisiae deletion strains, locus YMR277W, strain FCP1, stronger effect = lower value 0.992 | S. cerevisiae deletion strains, locus YNL006W, strain LST8, stronger effect = lower value 0.99 | S. cerevisiae deletion strains, locus YNL020C, strain ARK1, stronger effect = lower value 0.914 | S. cerevisiae deletion strains, locus YNL161W, strain CBK1, stronger effect = lower value 0.971 | S. cerevisiae deletion strains, locus YNL183C, strain NPR1, stronger effect = lower value 0.915 | S. cerevisiae deletion strains, locus YNL207W, strain RIO2, stronger effect = lower value 0.985 | S. cerevisiae deletion strains, locus YNL222W, strain SSU72, stronger effect = lower value 0.994 | S. cerevisiae deletion strains, locus YNL307C, strain MCK1 (second series), stronger effect = lower value 0.886 | S. cerevisiae deletion strains, locus YOL078W, strain AVO1, stronger effect = lower value 0.993 | S. cerevisiae deletion strains, locus YOL136C, strain PFK27, stronger effect = lower value 0.882 | S. cerevisiae deletion strains, locus YOR061W, strain CKA2, stronger effect = lower value 0.952 | S. cerevisiae deletion strains, locus YOR119C, strain RIO1, stronger effect = lower value 0.995 | S. cerevisiae deletion strains, locus YOR231W, strain MKK1, stronger effect = lower value 0.865 | S. cerevisiae deletion strains, locus YOR329C, strain SCD5, stronger effect = lower value 0.994 | S. cerevisiae deletion strains, locus YPL031C, strain PHO85, stronger effect = lower value 0.921 | S. cerevisiae deletion strains, locus YPL153C, strain RAD53, stronger effect = lower value 0.928 | S. cerevisiae deletion strains, locus YPL204W, strain HRR25, stronger effect = lower value 0.892 | S. cerevisiae deletion strains, locus YPL209C, strain IPL1, stronger effect = lower value 0.998 | S. cerevisiae deletion strains, locus YPR025C, strain CCL1, stronger effect = lower value 0.994 | S. cerevisiae deletion strains, locus YPR106W, strain ISR1, stronger effect = lower value 0.982 | S. cerevisiae deletion strains, locus YPR111W, strain DBF20, stronger effect = lower value 0.969 | S. cerevisiae deletion strains, strain NNK1, stronger effect = lower value 0.978 | S. cerevisiae deletion strains, strain TSCII, stronger effect = lower value 0.983
active: [2] 0.822 | S. cerevisiae deletion strains, locus YLR113W, strain HOG1, stronger effect = lower value 0.739 | S. cerevisiae deletion strains, locus YPL256C, strain CLN2, stronger effect = lower value 0.763

COc1cc(NC(=O)Nc2ccc(OC(F)(F)F)cc2)cc(C(F)(F)F)c1
inactive: S. cerevisiae deletion strains, locus YAL013W, strain DEP1, stronger effect = lower value 0.987 | S. cerevisiae deletion strains, locus YBR229C, strain ROT2, stronger effect = lower value 0.987 | [1] 0.997 | S. cerevisiae deletion strains, locus YDL134C, strain PPH21, stronger effect = lower value 1.01 | S. cerevisiae deletion strains, locus YDR150W, strain NUM1, stronger effect = lower value 0.971 | S. cerevisiae deletion strains, locus YEL061C, strain CIN8, stronger effect = lower value 0.961 | S. cerevisiae deletion strains, locus YGR078C, strain PAC10, stronger effect = lower value 0.984 | [2] 0.895 | S. cerevisiae deletion strains, locus YHR087W, strain rtc3, stronger effect = lower value 0.984 | S. cerevisiae deletion strains, locus YJL187C, strain SWE1, stronger effect = lower value 1.01 | S. cerevisiae deletion strains, locus YJR043C, strain POL32, stronger effect = lower value 0.999 | S. cerevisiae deletion strains, locus YJR075W, strain HOC1, stronger effect = lower value 1 | S. cerevisiae deletion strains, locus YLR039C, strain RIC1, stronger effect = lower value 0.895 | S. cerevisiae deletion strains, locus YLR058C, strain SHM2 (second series), stronger effect = lower value 1 | S. cerevisiae deletion strains, locus YLR085C, strain ARP6, stronger effect = lower value 0.951 | S. cerevisiae deletion strains, locus YLR262C, strain YPT6, stronger effect = lower value 0.968 | S. cerevisiae deletion strains, locus YML094W, strain GIM5, stronger effect = lower value 0.919 | S. cerevisiae deletion strains, locus YMR219W, strain ESC1, stronger effect = lower value 1.02 | S. cerevisiae deletion strains, locus YMR263W, strain SAP30, stronger effect = lower value 0.991 | S. cerevisiae deletion strains, locus YMR307W, strain GAS1, stronger effect = lower value 0.864 | S. cerevisiae deletion strains, locus YNL153C, strain GIM3, stronger effect = lower value 0.987 | S. cerevisiae deletion strains, locus YNL298W, strain CLA4 (second series), stronger effect = lower value 0.923 | S. cerevisiae deletion strains, locus YNL322C, strain KRE1, stronger effect = lower value 1.01 | S. cerevisiae deletion strains, locus YNR030W, strain Alg12, stronger effect = lower value 0.935 | S. cerevisiae deletion strains, locus YOL006C, strain TOP1, stronger effect = lower value 0.996 | S. cerevisiae deletion strains, locus YPL055C, strain LGE1, stronger effect = lower value 0.928 | S. cerevisiae deletion strains, locus YPL241C, strain CIN2, stronger effect = lower value 0.893 | S. cerevisiae deletion strains, locus YPR135W, strain CTF4, stronger effect = lower value 1 | S. cerevisiae strains, strain wild type, stronger effect = lower value 1.01
